A short description of experiment [1]: qHTS for Inhibitors of Plasmodium falciparum (DD2) proliferation (AID 504314). The procedure, abridged:
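SYBR Green DNA-fluorescence growth assay: infected RBCs at 0.3% parasitemia, 2.5% hematocrit, 72 h compound exposure, 37C, 5% CO2; overnight lysis with dye at RT; normalized to 0.29 uM artemisinin and vehicle.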

A short description of experiment [2]: qHTS for Inhibitors of Plasmodium falciparum (GB4) proliferation (AID 504315). Note: nearly all actives have a fitted effect of over 50% in size. The method, boiled down: (§1)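 Parasite growth measured as SYBR Green DNA fluorescence (ex 485, em 535 nm) after overnight lysis following 72 h culture at 37 °C, 0.3% parasitemia, 2.5% hematocrit. Values normalized against DMSO and 0.29 uM artemisinin controls, with plate-stack correction.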
For orientation: Quantitative high-throughput screening tests each substance at several concentrations.

Experiment [3] is described as follows: qHTS for Inhibitors of Plasmodium falciparum (7G8) proliferation (AID 504316). Note: nearly all actives have a fitted effect of over 65% in size. The procedure, abridged:
as §1

A short description of experiment [4]: qHTS for Inhibitors of Plasmodium falciparum (HB3) proliferation (AID 504318). Note: nearly all actives have a fitted effect of over 60% in size. The procedure, abridged: as §1
Experiment [5] in a line: qHTS for Inhibitors of Plasmodium falciparum (CP250) proliferation (AID 504320). The method, boiled down:
as §1

The target in experiment [6] is Atrial natriuretic peptide receptor 1 (Homo sapiens) (UniProt P16066). The experiment can be described thus: Natriuretic polypeptide receptor (hNpr1) antagonism - Pilot CMLD screen (AID 1347052; calls by dose curve;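 note: cGMP level read as GloSensor luciferase luminescence after agonist stimulation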).

SMILES strings stand for the structures. Several values for one entry are separate records, joined by “and”; a condition that tells them apart may be missing. Equal values may be shown once. Inconclusive results are not listed. Some structures have more than one record in an assay (separate samples or runs), and their calls can disagree. Activity calls are given as the source filed them. Unless noted, calls come from the whole dose curve; as a rule, active = well fitted curve in the direction sought with a large enough effect; inconclusive = small, poorly fitted or top-dose-only effect, or another doubt; inactive = no such curve, though single readings can be large; an effect the other way counts as inactive or inconclusive.
Potency is the fitted concentration of half-maximal effect.

Atrial natriuretic peptide receptor 1 (Homo sapiens), sequence (P16066 whole entry, looked up): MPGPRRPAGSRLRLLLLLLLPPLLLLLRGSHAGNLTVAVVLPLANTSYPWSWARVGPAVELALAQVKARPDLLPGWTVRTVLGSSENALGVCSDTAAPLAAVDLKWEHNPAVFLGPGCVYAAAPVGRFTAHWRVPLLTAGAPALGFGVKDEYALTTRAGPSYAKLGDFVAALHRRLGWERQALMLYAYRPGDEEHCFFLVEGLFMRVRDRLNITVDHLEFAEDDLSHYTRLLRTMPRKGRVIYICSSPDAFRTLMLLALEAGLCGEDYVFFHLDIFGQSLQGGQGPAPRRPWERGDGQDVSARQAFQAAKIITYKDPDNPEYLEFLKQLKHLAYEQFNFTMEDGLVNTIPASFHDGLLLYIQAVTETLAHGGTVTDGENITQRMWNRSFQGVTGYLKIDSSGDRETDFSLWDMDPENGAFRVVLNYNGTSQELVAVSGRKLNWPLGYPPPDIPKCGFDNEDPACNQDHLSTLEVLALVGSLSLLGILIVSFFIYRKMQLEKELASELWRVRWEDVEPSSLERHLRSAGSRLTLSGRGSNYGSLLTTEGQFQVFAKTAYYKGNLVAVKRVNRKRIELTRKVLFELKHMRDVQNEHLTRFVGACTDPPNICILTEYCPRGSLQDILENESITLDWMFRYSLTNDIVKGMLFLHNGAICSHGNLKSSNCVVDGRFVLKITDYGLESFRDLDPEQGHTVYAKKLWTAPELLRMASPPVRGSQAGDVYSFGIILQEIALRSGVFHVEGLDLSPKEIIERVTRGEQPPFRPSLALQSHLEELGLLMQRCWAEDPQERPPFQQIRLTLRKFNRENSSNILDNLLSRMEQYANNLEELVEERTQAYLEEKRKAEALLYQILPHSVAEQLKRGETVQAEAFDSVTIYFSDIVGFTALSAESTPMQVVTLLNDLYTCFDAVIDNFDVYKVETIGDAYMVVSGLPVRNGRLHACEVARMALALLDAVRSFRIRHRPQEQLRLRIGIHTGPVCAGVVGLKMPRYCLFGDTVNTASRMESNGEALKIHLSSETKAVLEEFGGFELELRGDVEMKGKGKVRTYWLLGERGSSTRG

For the compound `FC(F)(F)c1cc(NC(=S)NC(c2ccccc2)c2ccccc2)cc(C(F)(F)F)c1`, the Potency is 1.34 µM (active) and inactive in experiment [1]; 1.51 µM (active) and inactive in experiment [2]; 536 nM (active) and inactive in experiment [3]; 757 nM (active) and inactive in experiment [4]; 1.2 µM (active) and inactive in experiment [5]. Further, the Potency result in experiment [6] was “inactive”.
For the compound `COCCN1C(=O)C2=C(C1=O)C1N(C)c3ccccc3[C@@]13C[C@@H](CO)N=C3N2` (stereo partly specified), the Potency entry in experiment [1], in experiment [2], in experiment [3], in experiment [4], in experiment [5] and in experiment [6] was “inactive” in each case.
Consider `Cc1cc2c(c(=O)o1)[C@H]1O[C@](c3ccsc3)(Cc3cc(C#N)ccc31)O2`, for which the Potency result in experiment [1], in experiment [2], in experiment [3], in experiment [4], in experiment [5] and in experiment [6] was “inactive” each time.
In the case of `COCCN1C(=O)NC(c2ccccc2)C(C(=O)OC)=C1C` (stereo unspecified), the Potency entry in experiment [1], in experiment [2], in experiment [3], in experiment [4], in experiment [5] and in experiment [6] was “inactive” in each case.
For `CCN1C(=NCCc2ccc(Br)cc2)N[C@@H](c2ccccc2)[C@H](C(=O)OC)[C@H]1C`, the Potency result in experiment [1], in experiment [2], in experiment [3], in experiment [4], in experiment [5] and in experiment [6] was “inactive” throughout.
Regarding `COc1cccc(O[C@H]2C=C[C@@H](c3ccccc3)O[C@H]2CO)c1`, the Potency result in experiment [1], in experiment [2], in experiment [3], in experiment [4], in experiment [5] and in experiment [6] was “inactive” each time.
Take `COC(=O)NC(CCc1ccccc1)C(C(=O)OC)C(=O)OC` (stereo unspecified): the Potency entry in experiment [1], in experiment [2], in experiment [3], in experiment [4], in experiment [5] and in experiment [6] was “inactive” throughout.
As for `Cc1cccc(C)c1Nc1oc(-c2ccccc2)nc1C(C)(C)C`, the Potency result in experiment [1], in experiment [2], in experiment [3], in experiment [4], in experiment [5] and in experiment [6] was “inactive” each time.
As to `COCC=CC1=CC2=CC(=O)C(C)(OC(=O)c3cnc4ccccc4n3)C(=O)C2=CN1C1CC1` (stereo unspecified), the Potency entry in experiment [1], in experiment [2], in experiment [3], in experiment [4], in experiment [5] and in experiment [6] was “inactive” each time.
Take `CCN1C(=O)[C@@H]2[C@H]3[C@H](O)[C@H](O)CC(=NO[C@@H](C)c4cn([C@H](CO)Cc5ccccc5)nn4)[C@@H]3CC[C@H]2C1=O`: the Potency result in experiment [1], in experiment [2], in experiment [3], in experiment [4], in experiment [5] and in experiment [6] was “inactive” each time.
Consider `CCN1C(=O)N[C@@H](c2cccc(C(F)(F)F)c2)[C@H](C(C)=O)[C@H]1C`, for which the Potency result in experiment [1], in experiment [2], in experiment [3], in experiment [4], in experiment [5] and in experiment [6] was “inactive” each time.
Regarding `COC(=O)C1(C(=O)OC)Cc2conc2[C@@H]1c1ccccc1`, the Potency result in experiment [1], in experiment [2], in experiment [3], in experiment [4], in experiment [5] and in experiment [6] was “inactive” throughout.
For the compound `Cc1noc(C)c1S(=O)(=O)N1CCc2nc(COc3ccccc3)c3c(c2C1)CO[C@@H](C)C3`, the Potency entry in experiment [1], in experiment [2], in experiment [3], in experiment [4], in experiment [5] and in experiment [6] was “inactive” in each case.
`CCCCC#C[C@@H]1C=C[C@H](Oc2ccc(C(=O)OC)cc2)[C@@H](COC(=O)OCC)O1`: the Potency result in experiment [1], in experiment [2], in experiment [3], in experiment [4], in experiment [5] and in experiment [6] was “inactive” each time.
Consider `COC(=O)C1=C(C(=O)OC)[C@@H]2N(C)c3ccc(OC)cc3[C@@]23C[C@@H](C(=O)OC)N(C(=O)c2cc(C)oc2C)C3=N1`, for which the Potency entry in experiment [1], in experiment [2], in experiment [3], in experiment [4], in experiment [5] and in experiment [6] was “inactive” each time.
Take `CC(C)CON=C1C[C@@H](O)[C@@H](O)[C@@H]2[C@H]3C(=O)N(c4ccc(F)cc4F)C(=O)[C@@H]3CC[C@@H]12`: the Potency result in experiment [1], in experiment [2], in experiment [3], in experiment [4], in experiment [5] and in experiment [6] was “inactive” in each case.
For the compound `C=CCOC(=O)N[C@H](C(C(=O)OC)=C(C)NCc1ccccc1)c1cccc(C(F)(F)F)c1`, the Potency entry in experiment [1], in experiment [2], in experiment [3], in experiment [4] and in experiment [5] was “inactive” in each case. Besides, the Potency entry in experiment [6] is “inactive and 1.33 µM (active)”.
Consider `COC(=O)C=C[C@H]1c2ccccc2[C@@H](OC)[C@@H]1C`, for which the Potency entry in experiment [1], in experiment [2], in experiment [3], in experiment [4], in experiment [5] and in experiment [6] was “inactive” each time.
With `C[C@@H]1C=CCCO[C@]12C(=O)N(CC1CC1)c1ccccc12`, the Potency entry in experiment [1], in experiment [2], in experiment [3], in experiment [4], in experiment [5] and in experiment [6] was “inactive” in each case.
As for `C=CCOC(=O)N[C@H](C[N+](=O)[O-])c1ccccc1`, the Potency result in experiment [1], in experiment [2], in experiment [3], in experiment [4], in experiment [5] and in experiment [6] was “inactive” throughout.
Regarding `COCCN1C=C2C(=O)C(C)(OC(=O)c3cccs3)C(=O)C=C2C=C1CCCC(=O)OC` (stereo unspecified), the Potency result in experiment [1], in experiment [2], in experiment [3], in experiment [4], in experiment [5] and in experiment [6] was “inactive” in each case.
As for `CCN1C(=O)N[C@@H](CCc2ccccc2)[C@H](C(C)=O)[C@H]1C`, the Potency result in experiment [1], in experiment [2], in experiment [3], in experiment [4], in experiment [5] and in experiment [6] was “inactive” in each case.
For the compound `C=CCOC(=O)C(C(C)=O)[C@@H](NC(=O)OC)c1ccc(Cl)cc1` (stereo partly specified), the Potency entry in experiment [1], in experiment [2], in experiment [3], in experiment [4], in experiment [5] and in experiment [6] was “inactive” each time.
Consider `CCOC(=O)CN1C(=O)N[C@@H](c2cccc(C(F)(F)F)c2)[C@H](C(C)=O)[C@H]1C`, for which the Potency entry in experiment [1], in experiment [2], in experiment [3], in experiment [4], in experiment [5] and in experiment [6] was “inactive” throughout.
Consider `C=C1CN2C(=NC(c3ccccc3)C(C(=O)OC)=C2C)O1` (stereo unspecified), for which the Potency entry in experiment [1], in experiment [2], in experiment [3], in experiment [4], in experiment [5] and in experiment [6] was “inactive” each time.
For `COC(=O)C[C@H]1c2ccccc2[C@@H]2C(=C[C@@H](C)[C@H]3C(=O)N(O)C(=O)[C@H]32)N1C(=O)OC`, the Potency entry in experiment [1], in experiment [2], in experiment [3], in experiment [4], in experiment [5] and in experiment [6] was “inactive” in each case.

The record behind these values is PubChem BioAssay (NCATS).
